# This is part of a sample that, as a whole, favours compounds with a hit. Of some 83,000 tested, about 20% had one in any assay.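 Single-dose data. Exposure time 48 hours. Values below 10 considered active.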 Unmarked numbers belong to inactive results. Active and inactive are the calls of the source.
# Test system: HL-60(TB) leukemia
# Assay: NCI-60 one-dose screen, 48 h (100 = growth as untreated, 0 = no growth, -100 = all killed)
# Details: 10 µM unless noted
row,SMILES,growth
1,Fc1ccc2[nH]cc(-c3nc(-c4c[nH]c5ccncc45)cs3)c2c1,-42.1% (active)
2,O=S(=O)(NCCCNc1cc(-c2cn(-c3ccccc3)nc2-c2cccc(O)c2)ccn1)c1ccc(C(F)(F)F)cc1,25%
3,CC(=O)/C(=C/c1ccccc1)C(=O)CC(C)C,38.8%
4,O=C(O)c1cccc([N+](=O)[O-])c1/C=C/c1ccccc1,97.4%
5,CC1NC(C)c2ccc3ccccc3c2O1 (stereo unspecified),99.4%
6,O=C(N/N=C/c1cc2ccccc2n2nnnc12)Nc1ccccc1,91.8%
7,OCC1OC(n2ccc3c(NO)ncnc32)C(O)C1O (stereo unspecified),-35.1% (active)
8,N#C/C(=C\c1ccc(Br)cc1)n1nnc2cc(F)c(F)cc21,-16.2% (active)
9,CCC(=O)Nc1cc2c(cc1Cl)-c1ccccc1C2,39.4%
10,Cc1cc2cn3c4cccnc4[nH]c(=O)c3c2cc1C,-32.6% (active)
11,C=C1CCC2C3(C)COC(c4cccc(Cl)c4)OC3CCC2(C)C1/C=C/C1=CCOC1=O (stereo unspecified),33.7%
12,COc1cc2nc(N3CCC[C@H](NC4=CC(=O)c5ccccc5C4=O)C3)nc(N)c2cc1OC,-64.6% (active)
13,O=C1CN(CCN2CC(=O)N(Cc3ccccc3)C(=O)C2)CC(=O)N1Cc1ccccc1,97.7%
14,O=C(CN1CCCCC1)Nc1ccc2oc(=O)ccc2c1,78.1%
15,O=C(c1c[nH]c2ccccc12)c1n[nH]c(=S)n1-c1ccc([N+](=O)[O-])cc1,61.4%
16,O=C(Nc1ccccc1)Nc1ccc(C(=O)/C=C/c2ccc(N3CCCC3)cc2)cc1,35.2%
